Test results published in PubChem BioAssay (NCATS).
Inconclusive results are not listed. Unmarked numbers belong to inactive results. Calls come from the whole dose curve; as a rule, active = well fitted inhibition curve with a large enough effect; inconclusive = small, poorly fitted or top-dose-only effect; inactive = flat fitted curve, though single readings scatter.

These molecules were tested against Luciferin 4-monooxygenase (Photinus pyralis) (UniProt P08659) (assay: Biochemical firefly luciferase enzyme assay for NPC (AID 624030;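 note: purified P. pyralis luciferase at 10 nM with luciferin and ATP substrate; 0% = DMSO and -100% = full luciferase inhibition by PTC124 control; nearly all actives have a fitted effect of over 70% in size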)). Settings: purified P. pyralis luciferase, luminescence, 5 min; series mostly up to 58.6 µM; activity change, negative = inhibition: at the top concentration.
How it was run: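 Purified P. pyralis luciferase at 10 nM in 50 mM Tris Acetate (final), luminescence read within 5 minutes of enzyme addition to compounds. Activity normalised to PTC124 versus DMSO; concentration-response curves classed by r2, magnitude and activity.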

Luciferin 4-monooxygenase (Photinus pyralis), sequence (P08659 whole entry, looked up): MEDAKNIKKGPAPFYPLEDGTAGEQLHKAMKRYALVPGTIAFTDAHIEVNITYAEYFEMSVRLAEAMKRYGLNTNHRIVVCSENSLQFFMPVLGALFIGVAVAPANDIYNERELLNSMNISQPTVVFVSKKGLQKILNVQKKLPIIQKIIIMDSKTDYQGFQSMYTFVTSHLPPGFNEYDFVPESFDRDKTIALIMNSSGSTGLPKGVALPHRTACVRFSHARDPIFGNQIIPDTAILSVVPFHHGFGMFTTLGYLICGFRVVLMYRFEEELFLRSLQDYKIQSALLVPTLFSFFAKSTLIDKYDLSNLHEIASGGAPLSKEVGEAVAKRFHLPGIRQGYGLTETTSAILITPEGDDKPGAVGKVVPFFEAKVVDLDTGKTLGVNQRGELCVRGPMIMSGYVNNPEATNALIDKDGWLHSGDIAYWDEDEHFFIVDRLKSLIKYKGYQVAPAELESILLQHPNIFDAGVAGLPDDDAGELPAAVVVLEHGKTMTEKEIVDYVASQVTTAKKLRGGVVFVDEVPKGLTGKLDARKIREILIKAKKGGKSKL

SMILES	activity change, negative = inhibition
CC(C)(C)NC(=O)[C@H]1CC[C@H]2[C@@H]3CC=C4C=C(C(=O)O)CC[C@@]4(C)[C@H]3CC[C@]12C	-5.42%
CC(C)(S)C(=O)N[C@H](CS)C(=O)O	-0.889%
CC#CCC(C)[C@H](O)/C=C/C1[C@H](O)C[C@@H]2C/C(=C\CCCC(=O)O)C[C@H]12 (stereo partly specified)	0.3%
CCCCCCCC(=O)CC[C@H]1[C@@H](C/C=C/CCCC(=O)OC(C)C)[C@@H](O)C[C@H]1O	2.73%
CC(C)(C)CC(=O)OCC(=O)[C@@]12OC(C)(C)O[C@@H]1C[C@H]1[C@@H]3CCC4=CC(=O)C=C[C@]4(C)[C@@]3(F)[C@@H](O)C[C@]12C	-1.17%
CO[C@H]1C[C@@H](O[C@@H]2[C@@H](C)O[C@@H](O[C@@H]3/C(C)=C/CC4C[C@@H](C[C@]5(C=C[C@@H](C)[C@H](C6CCCCC6)O5)O4)OC(=O)[C@@H]4C=C(C)[C@@H](O)[C@H]5OC/C(=C\C=C\[C@@H]3C)[C@]54O)C[C@H]2OC)O[C@@H](C)[C@@H]1O	-0.99%
Fc1ccc(C2CCNCC2COc2ccc3c(c2)OCO3)cc1 (stereo unspecified)	8.57%
CC#CC[C@@H](C)[C@@H](O)/C=C/[C@H]1[C@H]2c3cccc(CCCC(=O)O)c3O[C@H]2C[C@@H]1O	1.74%
CO/N=C(\C(=O)N[C@@H]1C(=O)N2C(C(=O)O)=C(Cn3nnc(C)n3)CS[C@H]12)c1csc(N)n1	0.691%
C[C@@H]1O[C@@]2(CS1)CN1CCC2CC1	-0.752%
O=C1OC2C(O)C(O)OC2C1O (stereo unspecified)	-1.14%
